Most compounds without a hit are left out; they make up all but 21% or so of the library.
TDP1 cell noCPT: qHTS for Inhibitors of human tyrosyl-DNA phosphodiesterase 1 (TDP1): qHTS in cells in absence of CPT | DT40 Tdp1-/- hTDP1 cells, no CPT, ATP luminescence, 48 h | Potency, µM (titrated, usually from 46.2 µM), inactives show at the highest dose activity change, negative = growth inhibition, most hits filed as inhibitors | 420,000 compounds, 15% hits; further: potency means the concentration at half of the fitted maximal effect; on the % scale 0 is the no-effect control and ±100 the full control effect; nearly all actives have a fitted effect of over 55% in size
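DT40 Tdp1-/-;hTDP1 cells, no CPT (DMSO vehicle only), 400 cells/well; compounds pin-transferred; ≥48 hr, 37 °C; CellTiter-Glo 30 min RT dark, luminescence read.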
TDP1 cell CPT: growth inhibition of DT40 Tdp1-/-;hTDP1 cells with camptothecin (screen for TDP1 inhibitors) | AID 686979 | 420,000 compounds, 12% hits | chicken DT40 Tdp1-/-;hTDP1 cells + 20 nM CPT, ATP luminescence, 48 h | Potency, µM (highest dose often 46.2 µM), for the others: at the top dose activity change, negative = growth inhibition, actives largely listed as inhibitors; further: potency means the concentration at half of the fitted maximal effect; on the % scale 0 is the no-effect control and ±100 the full control effect; nearly all actives have a fitted effect of over 55% in size
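Chicken DT40 Tdp1-/- cells complemented with human TDP1, 400 cells/well, exposed to compounds plus 20 nM camptothecin for at least 48 h at 37 C; viability read as ATP content by CellTiter-Glo luminescence.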
ClpP mod: qHTS Assay for Activators of ClpP | ATP-dependent Clp protease proteolytic subunit (Bacillus subtilis (strain 168)), P80244 | purified B. subtilis ClpP, FRET peptide cleavage, 20 min | Potency, µM (titrated, usually from 57.5 µM), inactives show at the highest dose activity change, negative = active | 340,000 compounds, 1.9% hits; active means well fitted falling curve with a large enough effect; inconclusive means small, poorly fitted or top-dose-only effect; inactive means no such curve, though single readings can be large or run the other way; further: potency means the concentration at half of the fitted maximal effect; the source files actives as falling curves though it sought activators and does not explain the sign; nearly all actives have a fitted effect of over 65% in size
Target sequence (P80244 whole entry, looked up): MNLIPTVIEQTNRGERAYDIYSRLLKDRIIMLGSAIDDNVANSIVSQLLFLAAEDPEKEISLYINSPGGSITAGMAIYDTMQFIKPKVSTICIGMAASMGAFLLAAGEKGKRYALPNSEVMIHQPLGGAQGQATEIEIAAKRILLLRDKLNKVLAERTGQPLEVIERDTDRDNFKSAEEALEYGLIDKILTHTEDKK
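Purified B. subtilis ClpP, 10 microg/mL final in Tris/HCl pH8 with KCl, BSA, glycerol and Tween-20, cleaved an Abz/nitrotyrosine-quenched decapeptide. Fluorescence (ex 320, em 430) was read at 0 and 20 min at room temperature. Delta was normalized to 5.8 microM ADEP and DMSO/no-enzyme controls.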
DRD3 antagonist: antagonists of human D3 dopamine receptor | D3R cells, DiscoveRx beta-arrestin luminescence, antagonist mode; stronger effect = lower value | 360,000 compounds, 2.5% hits | max response, negative = inhibition, % | P35462; in the data active means max response below about -50%; inconclusive means no clear call, values can overlap the other calls; further: on the % scale 0 is the no-effect control and ±100 the full control effect
Target sequence (P35462 whole entry, looked up): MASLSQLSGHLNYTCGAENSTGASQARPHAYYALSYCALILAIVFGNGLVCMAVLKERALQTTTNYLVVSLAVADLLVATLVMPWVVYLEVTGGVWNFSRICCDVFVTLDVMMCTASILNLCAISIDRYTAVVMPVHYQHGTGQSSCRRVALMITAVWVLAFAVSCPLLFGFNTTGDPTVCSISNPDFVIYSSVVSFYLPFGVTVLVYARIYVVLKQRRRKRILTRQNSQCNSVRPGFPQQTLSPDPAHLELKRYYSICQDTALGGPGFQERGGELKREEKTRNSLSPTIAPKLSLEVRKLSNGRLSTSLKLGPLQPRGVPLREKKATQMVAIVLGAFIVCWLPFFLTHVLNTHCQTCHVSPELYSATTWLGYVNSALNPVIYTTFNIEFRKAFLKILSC
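Cells expressing the human receptor were seeded at 1500 cells/well, incubated overnight at 37 degrees C in 5% CO2, then exposed to library compounds with dopamine controls for 90 minutes at 37 degrees C before luminescent detection.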
IL-1B inflam inh: inhibitors of inflammasome signaling (IL-1 beta secretion) | THP-1 LPS/ATP IL-1B secretion, AlphaLISA, 16 h; stronger effect = lower value | AID 743279 | activity change, % at 57.5 µM | 360,000 compounds, 4.7% hits; in the data active means activity change below about -50%; inconclusive means mostly about -30% to -49%; further: on the % scale 0 is the no-effect control and ±100 the full control effect
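Secreted IL-1B measured by AlphaLISA bead assay after 16 h compound exposure of THP-1 cells; compounds (final up to 57.5 uM) added 1 h before LPS (250 ng/mL) and ATP (1.25 mM) stimulation; lower signal means less secretion.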
DRD3 agonist: agonists of human D3 dopamine receptor. P35462. D3R DiscoveRx beta-arrestin cells, luminescence, 90 min. max activation, %. 410,000 compounds, 0.58% hits. AID 652048; in the data active means max activation above about 30%; further: 0% is about no effect
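Cells at 1500/well, incubated overnight, then treated with pinned compounds (dopamine as control) for 90 min at 37 degrees C. DiscoveRx reagent added for 30 - 60 minutes at room temperature; luminescence read.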
Numbers without * were called inactive; i = inactive; ? = inconclusive; . = no result shown. Unless noted, the call rests on the fitted dose curve; in most records, active means well fitted inhibition curve with a large enough effect; inconclusive means small, poorly fitted or top-dose-only effect; inactive means flat fitted curve, though single readings scatter.

SMILES	TDP1 cell noCPT	TDP1 cell CPT	ClpP mod	DRD3 antagonist	IL-1B inflam inh	DRD3 agonist
COc1ccc(C(=O)NCC(c2cccs2)N2CCc3ccccc32)cc1OC (configuration not stated)	21µM*	?	.	4	-12	7
CCN(CC)CCCNC(=O)c1c2c(nc3ccccc13)C(=O)N(C1CCCCC1)C2	-14%	-3%	14µM*	.	.	-3
COC(=O)c1ccc2c(=O)n3nc(Nc4cc(OC)ccc4OC)sc3nc2c1	-17%	?	0%	.	.	10
COc1ccc(OC)c2c(/C=C/c3c[nH]c4ccccc34)ccnc12	?	-111%	-3%	.	.	.
CSCCC(NC(=O)/C(=C/c1ccc(F)cc1)NC(C)=O)C(=O)O (configuration not stated)	-9%	-5%	.	-10	17	5
OC(CNCCC(c1ccccc1)c1ccccc1)COc1ccccc1 (configuration not stated)	13µM*	13µM*	.	-26	-105*	-12
Cc1ccc(NC(=O)N2CCC3(CC2)Oc2ccccc2C(=O)N3Cc2ccc(F)cc2)cc1	?	?	-2%	.	.	2
COc1ccccc1C(=O)Oc1c(Sc2ccccc2)c(C)nn1C(C)(C)C	15µM*	?	2%	.	.	-16
C=CCc1ccc(OCC(O)CN2CCN(Cc3ccc(Cl)cc3)CC2)c(OC)c1 (configuration not stated)	21µM*	?	1%	-73*	?	-6
CC(OC(=O)c1ccc(Cl)nc1)C(=O)NC1(C#N)CCCCC1 (configuration not stated)	-1%	8%	-3%	9	-6	-1
O=C(C[N+]12CN3CN(CN(C3)C1)C2)c1ccc(O)c(O)c1	?	10µM*	-2%	.	.	.
COc1ccc(OC)c(NC(=O)CCN2CCN(C/C=C/c3ccccc3)CC2)c1	?	?	-4%	?	0	-14
OC/C=C/c1ccc(O)c(O)c1	3%	-6%	.	.	.	.
CCC(CC)C(=O)c1c[nH]c(C(=O)NC2CCCCCC2)c1	2%	-8%	-2%	-6	-66*	-24
CCOC(=O)c1c(C)sc(-c2c(-c3ccc4c(c3)OCCO4)[nH]c3c2c(=O)[nH]c(=O)n3C)c1O	?	?	-1%	.	.	12
Nc1nnc(-c2ccc(Cl)c([N+](=O)[O-])c2)s1	?	-22%	0%	8	16	-2
Cn1c(=O)[nH]c(=O)c2c1nc(NC1CCCCC1)n2Cc1ccccc1	?	?	1%	40	-7	2
Cc1ccc(C)c(N(C)C(=O)CCS(=O)(=O)c2cccc3nonc23)c1	-17%	1%	.	-21	-3	-7
N/C(=N\OC(=O)CCCc1ccccc1)c1ccccc1Cl	2%	-5%	0%	0	-10	-3
Cc1ccc2[nH]c(CSc3nnc(NC(=O)COc4ccccc4C)s3)cc(=O)c2c1	?	?	?	.	.	0
CN(Cc1ccccc1)C(=O)c1ccc(NC(=O)Cc2ccc(NC(=O)C3CCN(C(=O)c4ccccc4)CC3)cc2)cc1	?	?	1%	18	8	-4
C#CCN(C[C@@H]1[C@@H](OC(=O)NCC2CCCCC2)[C@@H](OC(=O)NCC2CCCCC2)Cn2c(=O)n(CCCCCC)c(=O)n21)S(=O)(=O)c1ccc(C)cc1	6.5µM*	?	-1%	1	-12	2
COc1ccc(C(=O)N2CCCC(C)(C(=O)NS(=O)(=O)C3CC3)C2)c(OC)c1 (configuration not stated)	3.7µM*	2.1µM*	0%	15	39	2
CC12CCC(C(=O)N/N=C/c3ccc(O)cc3O)(OC1=O)C2(C)C (configuration not stated)	10µM*	10µM*	.	54	161	25
COc1ccccc1NC(=O)c1ccc(NC(=O)c2cc3c(s2)CCC3)cc1	16µM*	?	?	0	170	4
SMILES	TDP1 cell noCPT	TDP1 cell CPT	ClpP mod	DRD3 antagonist	IL-1B inflam inh	DRD3 agonist
COc1ccc(OCC(=O)Nc2nnc(S(=O)(=O)N3CCc4ccccc43)s2)cc1	?	?	2%	.	.	0
Cc1cccc(-n2c3nc(=O)[nH]c(=O)c-3cc3c(Cl)cccc32)c1C	0.58µM*	0.82µM*	5%	.	.	-20
CCOC(=O)c1ccccc1NS(=O)(=O)c1ccc(N2CCCCS2(=O)=O)cc1	16µM*	23µM*	-1%	.	.	-15
CCCCOc1ccc(CNC(=O)C2COc3ccc(OC)cc3C2)cc1 (configuration not stated)	?	6%	1%	.	.	1
Cc1cc(NC(=O)CSc2nc(N)c(NC(=O)c3ccccc3F)c(=O)[nH]2)no1	0%	?	16µM*	13	i	1
COc1ccc(CC2(CO)CCN(Cc3ccc(OC(F)(F)F)cc3)CC2)cc1	18µM*	?	.	-20	.	-19
CCOC(=O)c1c(NC(=O)c2ccc(S(=O)(=O)N3CCCC(C)C3)cc2)sc2c1CC(C)(C)NC2(C)C (configuration not stated)	21µM*	16µM*	149%	.	.	-14
O=c1oc2ccccc2cc1-c1csc(Cc2nc(-c3ccc(Br)cc3)cs2)n1	16µM*	?	28%	19	-1	11
CCc1noc(C)c1C(=O)N1CCN(S(=O)(=O)c2ccc(Br)cc2Cl)CC1	-8%	?	2%	-24	1	-6
CCOC(=O)/C=C/C(=O)Nc1cc(S(=O)(=O)Nc2ccc(OC)cc2)ccc1N1CCOCC1	5.2µM*	5.8µM*	-8%	-10	-107*	-1
CCOc1ccc(N=Nc2c(N)[nH][nH]c2=O)cc1	?	-28%	2%	-3	-10	1
CCOc1ccccc1NC(=O)c1ccc(Cl)c(NC(=O)CC(c2ccccc2)c2ccccc2)c1	?	18µM*	-9%	?	10	-11
O=C(Nc1ccccc1)c1ccc2c(O)c(S(=O)(=O)c3ccc(Cl)cc3)c(=O)[nH]c2c1	1%	8%	-16%	.	.	-11
COc1ccccc1CN(C)C(=O)c1ccc(COc2ccccc2)cc1	?	16µM*	-1%	-21	-76*	-7
O=C(Nc1cc(S(=O)(=O)Nc2ccc(Cl)cc2)ccc1N1CCCCC1)c1ccc(F)cc1	18µM*	21µM*	?	-3	-66*	1
